# In PubChem BioAssay (NCI):
# About 83,000 compounds went through this panel and 20% of them were active in at least one assay; those are over-represented in the sample as a whole.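 Single-concentration screen, 48 h exposure, 96-well plates. Endpoint: percent growth. Below 10 = active.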 Values without a mark were called inactive. Calls of active or inactive are those of the source.
# Tests used:
# Assay in all cases: NCI-60 one-dose screen, 48 h (100 = growth as untreated, 0 = no growth, -100 = all killed)
# Details in all cases: 10 µM unless noted
# NCI-H23 lung = test system: NCI-H23 lung
# NCI-H226 lung = test system: NCI-H226 lung
# NCI-H322M lung = test system: NCI-H322M lung
# HOP-62 NSCLC = test system: HOP-62 NSCLC
# NCI-H460 lung = test system: NCI-H460 lung
# HOP-92 NSCLC = test system: HOP-92 NSCLC
# A549/ATCC NSCLC = test system: A549/ATCC NSCLC
# 786-0 renal = test system: 786-0 renal
# COLO 205 colon = test system: COLO 205 colon
# NCI-H522 lung = test system: NCI-H522 lung
SMILES,growth (NCI-H23 lung),growth (NCI-H226 lung),growth (NCI-H322M lung),growth (HOP-62 NSCLC),growth (NCI-H460 lung),growth (HOP-92 NSCLC),growth (A549/ATCC NSCLC),growth (786-0 renal),growth (COLO 205 colon),growth (NCI-H522 lung)
O=C1NC(=O)C(Cc2ccccc2)(Cc2ccccc2)N1,101%,90.4%,106%,84.9%,104%,87.5%,102%,90.9%,107%,–
O=C(NCCCNC(=O)OCc1ccc2cccc(O)c2n1)OCc1ccc2cccc(O)c2n1,70%,71.1%,59.4%,32.1%,26.1%,33.9%,47.5%,60.1%,29.6%,–
CCCCNC(=O)NS(=O)(=O)Cc1ccccc1,114%,107%,118%,107%,111%,94.4%,101%,99%,118%,–
CC1(C)NCCC[C@]2(C)[C@H]3C=CC4=C5C[C@](C)(CO)CC[C@]5(C)CC[C@@]4(C)[C@]3(C)CC[C@@H]12,-84.9% [100 µM] (active),-59.1% [100 µM] (active),-99.7% [100 µM] (active),-74.5% [100 µM] (active),-81.6% [100 µM] (active),-76.4% [100 µM] (active),-66.5% [100 µM] (active),-72% [100 µM] (active),-55.9% [100 µM] (active),-75.6% [100 µM] (active)
C=C(CN=[N+]=[N-])[C@@H]1CC[C@]2(C)[C@H](CC[C@@H]3[C@H]4[C@H]5OC(=O)[C@@]4(CCC5(C)C)CC[C@]32C)[C@@]1(C)CCC#N,82.2% [100 µM],83.1% [100 µM],96.9% [100 µM],90.9% [100 µM],73.5% [100 µM],65% [100 µM],78.6% [100 µM],87.9% [100 µM],100% [100 µM],–
CC(C)c1ccc(/C=N/N=C(N)N)cc1,80.7%,93.2%,106%,84.3%,91.1%,24.1%,88.8%,93.4%,59.8%,–
Cc1cc(SC#N)ncn1,103%,99%,103%,98.2%,99.5%,106%,93.5%,109%,115%,–
Nn1c(Nc2ccc(S(=O)(=O)Nc3ncccn3)cc2)nnc(/C=C/c2c(O)ccc3ccccc23)c1=O,88.9%,78.8%,90%,81.8%,88.4%,83.3%,89.5%,111%,103%,–
O=C1NC(=O)c2cc([N+](=O)[O-])cc3cccc1c23,97.6%,106%,89%,121%,98.5%,80.2%,89.7%,98.6%,–,–
Cc1ccc2c(n1)C(=O)C(Cl)=C(Nc1ccc(N3CCN(C)CC3)cc1)C2=O,16.7%,105%,97.3%,63.7%,97.2%,-86.3% (active),97.6%,52.2%,82.5%,–
C=C(C)[C@@H]1CC[C@]2(C(=O)NCCNCCNC(=O)OC(C)(C)C)CC[C@]3(C)[C@H](CC[C@@H]4[C@@]5(C)CCC(=O)C(C)(C)[C@@H]5CC[C@]43C)[C@@H]12,37.1% [100 µM],44.2% [100 µM],73.8% [100 µM],45.4% [100 µM],20.6% [100 µM],8.07% [100 µM] (active),32.1% [100 µM],52.6% [100 µM],57.7% [100 µM],–
CC(=O)Nc1ccc2nc3ccc(NC(C)=O)cc3[n+](-c3ccccc3)c2c1,104%,127%,109%,103%,108%,136%,106%,102%,109%,–
CCc1ccc(NC(=O)N[C@@H](Cc2cc(F)cc(F)c2)C(=O)N[C@@H]2C(=O)N3C[C@H](O)C[C@H]3C(=O)N3CCOC[C@H]3C(=O)N[C@@H](C)C(=O)N3C[C@H](C)C[C@H]3C(=O)O[C@H]2C)cc1,34.5%,63.2%,84.3%,72.9%,46.5%,10.3%,79.3%,89.1%,11.1%,27%
